Assay results taken from PubChem BioAssay (Tox21).
Unmarked numbers belong to inactive results. Results filed as inconclusive are left out. A call without a number means that no potency is given here. Active and inactive are the calls of the source. Unless noted, calls come from the whole dose curve; as a rule, active = well fitted curve in the direction sought with a large enough effect in the repeat runs; inconclusive = weak or mixed curves; inactive = no such curve, though single readings can be large; an effect the other way counts as inactive or inconclusive.

Legend:
[1] = qHTS assay to identify small molecule antagonists of the estrogen receptor alpha (ER-alpha) signaling pathway using the BG1 cell line in the presence of 0.1 nM 17-beta-estradiol - cell viability counter screen (AID 1259241); note: nearly all actives have a fitted effect of over 40% in size
Method in brief: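 VM7Luc4E2 cells (endogenous full-length ER-alpha, 4xERE-luciferase), cultured 5 days in charcoal-stripped serum, exposed to compounds with 0.1 nM 17beta-estradiol (final) for 22 hr at 37C. Viability read in same wells as live-cell protease fluorescence after 30 min.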

[2] = qHTS assay to identify small molecule antagonists of the androgen receptor (AR) signaling pathway using the MDA cell line in the presence of 0.5 nM R1881 - cell viability counter screen (AID 1259242); note: nearly all actives have a fitted effect of over 45% in size
Method in brief: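 Counter screen for cytotoxicity run in the same wells as the AR antagonist reporter screen: MDA-kb2 cells were treated 16 hr with test compounds and 0.5 nM R1881, then live-cell protease activity was measured by fluorescence.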

[3] = target: Estrogen receptor (Homo sapiens) (UniProt P03372); test: qHTS assay to identify small molecule antagonists of the estrogen receptor alpha (ER-alpha) signaling pathway using the BG1 cell line in the presence of 0.1 nM 17-beta-estradiol (AID 1259244); note: nearly all actives have a fitted effect of over 50% in size
Estrogen receptor (Homo sapiens), sequence (P03372 whole entry, looked up): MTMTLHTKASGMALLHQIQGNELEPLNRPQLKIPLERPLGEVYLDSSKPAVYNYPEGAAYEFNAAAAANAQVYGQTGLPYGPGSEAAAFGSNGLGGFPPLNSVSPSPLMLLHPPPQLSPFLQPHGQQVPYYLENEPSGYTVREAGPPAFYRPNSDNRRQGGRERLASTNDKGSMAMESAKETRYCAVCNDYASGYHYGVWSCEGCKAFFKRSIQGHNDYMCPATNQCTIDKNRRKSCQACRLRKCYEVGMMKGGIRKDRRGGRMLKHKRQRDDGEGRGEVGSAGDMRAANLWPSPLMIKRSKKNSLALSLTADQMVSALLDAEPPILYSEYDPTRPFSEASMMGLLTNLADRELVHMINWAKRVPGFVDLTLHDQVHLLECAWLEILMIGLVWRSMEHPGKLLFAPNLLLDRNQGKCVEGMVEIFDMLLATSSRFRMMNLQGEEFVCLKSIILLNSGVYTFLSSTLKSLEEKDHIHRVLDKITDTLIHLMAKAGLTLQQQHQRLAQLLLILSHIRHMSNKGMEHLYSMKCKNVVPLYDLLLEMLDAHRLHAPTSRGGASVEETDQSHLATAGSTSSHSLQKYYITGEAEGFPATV
Method in brief: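 Cells: VM7Luc4E2, endogenous ER-alpha, 4x ERE-luc stable. Pre-culture 5 d, phenol red-free, charcoal-stripped FBS. Plated 24 h, compound + E2 0.1 nM final, 22 h 37C/5% CO2. Readout ONE-Glo luminescence.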

[4] = qHTS assay to identify small molecule phospholipidosis (PLD) inducers (AID 1259344; active = well fitted curve in the direction sought with a large enough effect; an effect the other way counts as inactive or inconclusive; note: potency is the fitted concentration of half-maximal effect)
Method in brief: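 HepG2 cells, 900/well, treated with compound plus LipidTOX Red for 24 h at 37 C; amiodarone positive and DMSO negative controls. Fixed with paraformaldehyde/Hoechst, then high-content imaging scored LipidTOX pit count and integrated intensity per well and per cell.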

[5] = qHTS assay to identify small molecule HDAC inhibitors (AID 1259364); note: top concentration of the series differs between compounds; nearly all actives have a fitted effect of over 45% in size
Method in brief: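 Luminescence from a cell-permeant luminogenic class I/II HDAC substrate reports endogenous deacetylase activity in intact HCT-116 cells treated with compounds for 2 h.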

[6] = qHTS assay to identify small molecule HDAC inhibitors - cell viability counter screen (AID 1259365); note: series mostly up to about 92 µM; nearly all actives have a fitted effect of over 50% in size
Method in brief: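 Wild-type HCT-116 cells, 1,500/well, cultured overnight, then compound-treated 2 h at 37 C. Viability measured as ATP luminescence with CellTiter-Glo after 30 min at room temperature.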

[7] = qHTS assay to identify small molecule agonists of the sonic hedgehog signaling (Shh) pathway - cell viability counter screen (AID 1259366); note: nearly all actives have a fitted effect of over 50% in size; note: potency is the fitted concentration of half-maximal effect
Method in brief: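 NIH/3T3-derived Gli1-Luc reporter cells, 2,000 per well, received compound after 4 h and were treated about 23 h at 37C. Viability measured in the same wells by CellTiter-Fluor fluorescence after 1 h.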

[8] = qHTS assay to identify small molecule antagonists of the sonic hedgehog signaling (Shh) pathway - cell viability counter screen (AID 1259367); note: nearly all actives have a fitted effect of over 55% in size
Method in brief: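 NIH/3T3-derived Gli1-Luc reporter cells, 2,000/well, plated 4 hr before compound addition, then stimulated with conditioned medium for 24 hr at 37C. Viability measured in the same wells by CellTiter-Fluor fluorescence, reagent added at 23 hr for 1 hr.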

[9] = A CellTox Green Cytotoxicity Assay to monitor cytotoxicity in HepG2 cells - 8 hour (AID 1224890); note: nearly all actives have a fitted effect of over 45% in size
Method in brief: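 Read-out is fluorescence of a cyanine dye excluded from live cells that stains DNA of dead HepG2 cells, with signal proportional to cytotoxicity. Plates were read at 0, 8, 16, 24, 32 and 40 h after compound addition.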

[10] = target: Androgen receptor (Homo sapiens) (UniProt P10275); test: qHTS assay to identify small molecule antagonists of the androgen receptor (AR) signaling pathway using the MDA cell line in the presence of 0.5 nM R1881 (AID 1259243); note: nearly all actives have a fitted effect of over 50% in size
Androgen receptor (Homo sapiens), sequence (P10275 whole entry, looked up): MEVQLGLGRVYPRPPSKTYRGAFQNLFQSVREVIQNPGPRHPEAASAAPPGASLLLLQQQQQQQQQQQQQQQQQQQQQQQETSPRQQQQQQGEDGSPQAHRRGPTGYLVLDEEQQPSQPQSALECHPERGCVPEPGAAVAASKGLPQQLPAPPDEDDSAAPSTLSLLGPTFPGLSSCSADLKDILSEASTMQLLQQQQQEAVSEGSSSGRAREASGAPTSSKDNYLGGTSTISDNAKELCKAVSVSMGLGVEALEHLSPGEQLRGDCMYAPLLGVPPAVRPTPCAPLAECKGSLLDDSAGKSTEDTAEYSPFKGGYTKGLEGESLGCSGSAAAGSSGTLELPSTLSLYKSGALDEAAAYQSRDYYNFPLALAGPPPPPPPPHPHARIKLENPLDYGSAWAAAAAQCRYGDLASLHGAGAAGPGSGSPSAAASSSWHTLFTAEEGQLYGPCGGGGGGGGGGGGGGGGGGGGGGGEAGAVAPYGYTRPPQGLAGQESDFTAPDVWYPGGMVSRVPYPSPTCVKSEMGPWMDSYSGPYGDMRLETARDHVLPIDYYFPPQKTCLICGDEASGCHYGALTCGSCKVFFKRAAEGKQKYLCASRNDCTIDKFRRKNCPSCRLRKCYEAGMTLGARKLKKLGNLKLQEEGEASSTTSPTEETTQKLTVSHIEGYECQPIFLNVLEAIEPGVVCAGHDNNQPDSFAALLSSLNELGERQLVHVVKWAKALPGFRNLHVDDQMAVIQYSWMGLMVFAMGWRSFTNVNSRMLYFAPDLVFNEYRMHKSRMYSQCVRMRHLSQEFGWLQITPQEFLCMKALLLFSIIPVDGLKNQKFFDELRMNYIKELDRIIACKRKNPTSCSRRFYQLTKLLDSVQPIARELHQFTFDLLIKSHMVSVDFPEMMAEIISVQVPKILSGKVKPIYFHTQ
Method in brief: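 Luciferase luminescence is the read-out: compounds are tested for suppressing 0.5 nM R1881-driven MMTV reporter activity in MDA-kb2 cells after 16 hr at 37C.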

SMILES	outcome [1]	outcome [2]	outcome [3]	Potency [4]	Potency [5]	outcome [6]	Potency [7]	outcome [8]	Potency [9]	Potency [10]
NCCNC(=O)c1ccc(Cl)cn1	inactive	inactive	inactive	inactive	inactive	inactive	inactive	inactive		
CC(C)(O)C(=O)c1ccc(OCCO)cc1	inactive		inactive		inactive	inactive		inactive	inactive	
Nc1nc(F)nc2c1ncn2[C@@H]1O[C@H](CO)[C@@H](O)[C@@H]1O	inactive	inactive	inactive	inactive	inactive	inactive	inactive	inactive		
CCCCCCCCN(C)CCCCCCCC	inactive		inactive		inactive	inactive	inactive	inactive	inactive	
CCCCCCCCCCCCCCC	inactive					inactive	inactive	inactive	inactive	
COCc1ccc(COC)cc1	inactive		inactive				inactive	inactive	inactive	
COc1cccc(Br)c1	inactive	inactive	inactive		inactive	inactive	inactive	inactive		inactive
NC(=O)c1ncn([C@@H]2O[C@H](CO)[C@@H](O)[C@H]2O)c1O	inactive	inactive	inactive	inactive	inactive	inactive	inactive	inactive		
NS(=O)(=O)c1cc(C2(O)NC(=O)c3ccccc32)ccc1Cl (stereo not given)	inactive			inactive	inactive				inactive	
CCOC(=O)[C@H](CCc1ccccc1)N[C@@H](C)C(=O)N1CCC[C@H]1C(=O)O	inactive			inactive	inactive	inactive	inactive		inactive	
CC/C=C\CCCCO	inactive		inactive		inactive	inactive	inactive	inactive	inactive	
CC(C)N1C(=O)c2ccccc2C1=O	inactive				inactive	inactive	inactive		inactive	
O=Cc1ccccc1[N+](=O)[O-]	inactive		inactive		inactive	inactive	inactive	inactive	inactive	
Cc1c(C)n(CCN(C)C)c2ccc(C(=O)OCCN(C)C)cc12		inactive	inactive	11.2 µM (active)	inactive	inactive	inactive	inactive	inactive	
C=CCSCC1Nc2cc(Cl)c(S(N)(=O)=O)cc2S(=O)(=O)N1 (stereo not given)	inactive			inactive	inactive	inactive	inactive	inactive	inactive	
CCCCCCCCCCCCCCCCCCOCC(O)CO (stereo not given)	inactive	inactive	inactive	inactive	inactive	inactive	inactive	inactive		

SMILES	outcome [1]	outcome [2]	outcome [3]	Potency [4]	Potency [5]	outcome [6]	Potency [7]	outcome [8]	Potency [9]	Potency [10]
CC(C)CCCCCCN	inactive		inactive		inactive		inactive	inactive	inactive	
O=C(O)C1CCC1	inactive		inactive		inactive	inactive	inactive	inactive	inactive	
O=C(O)CCNC(=O)c1ccc(N=Nc2ccc(O)c(C(=O)O)c2)cc1		inactive	inactive	inactive		inactive		inactive	inactive	
CC(C)(C)N(CCO)CCO	inactive		inactive			inactive	inactive	inactive	inactive	
CC(C)[C@H](N)C(=O)OCCOCn1cnc2c(=O)[nH]c(N)nc21	inactive	inactive	inactive	inactive	inactive	inactive	inactive	inactive		
C1=C\CC/C=C\CC/C=C\CC/1	inactive				inactive	inactive	inactive	inactive	inactive	
CCO[Si](CCCN=C=O)(OCC)OCC		inactive			inactive	inactive	inactive		inactive	
Cc1onc(-c2ccccc2)c1-c1ccc(S(N)(=O)=O)cc1	inactive			inactive	inactive	inactive			inactive	
CCC(C)(C)C1CCC(OC)CC1 (stereo not given)	inactive		inactive		inactive	inactive	inactive	inactive	inactive	
CC(=O)CCc1ccc(O)cc1	inactive		inactive		inactive	inactive	inactive	inactive	inactive	
CC(=O)N[C@@H](CCC(N)=O)C(=O)O	inactive	inactive	inactive	inactive	inactive	inactive	inactive	inactive		
CCOC(=O)Nc1ccc2c(c1)N(C(=O)CCN1CCOCC1)c1ccccc1S2	inactive	inactive	inactive	inactive	inactive	inactive	inactive	inactive		
NC(=O)CCCCC1CCSS1 (stereo not given)	inactive	inactive	inactive	inactive	inactive	inactive	inactive	inactive		
COc1nc(C)nc(N)n1	inactive		inactive			inactive	inactive	inactive	inactive	
COc1cc(C(=O)N2CCOCC2)cc(OC)c1OC	inactive	inactive		inactive	inactive	inactive	inactive	inactive		
CN(C)C(=O)C(CCN1CCC(O)(c2ccc(Cl)cc2)CC1)(c1ccccc1)c1ccccc1					inactive	inactive	16.8 µM (active)			
